Read-out in test [1]: Protein phosphatase 2A (PPP2R4), PTPA (gene 5524)
The test can be described thus: LTEA_HepaRG_PPP2R4: Life Technologies and Expression Analysis (LTEA) Assay for Protein phosphatase 2A (PPP2R4) using HepaRG (AID 2283522). Conditions: mRNA level, 48 h; actives raise or lower the signal. An outline of the steps:
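Expression was quantified by Fluidigm qRT-PCR normalised to three housekeeping genes after 48 h treatment. Human HepaRG cells received an 8-point series from 100 µM downward by half-logs, in duplicate with 0.5% DMSO vehicle and 1 mM phenobarbital as induction control.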

Read-out in test [2]: Phosphatase and tensin (PTEN), PTEN (gene 5728)
Put plainly: LTEA_HepaRG_PTEN: Life Technologies and Expression Analysis (LTEA) Assay for Phosphatase and tensin (PTEN) using HepaRG (AID 2283523). The conditions noted are these: mRNA level, 48 h; actives raise or lower the signal. An outline of the steps:
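HepaRG, 48 h exposure, 8-pt half-log series from 100 uM top, 0.5% DMSO vehicle, duplicates. Readout: Fluidigm qRT-PCR of PTEN transcript; housekeeping normalization (ACTB, GAPDH, POLR2A). Gain or loss fitted relative to DMSO baseline.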

Read-out in test [3]: solute carrier (SLC22A1), SLC22A1 (gene 6580)
The test can be described thus: LTEA_HepaRG_SLC22A1: Life Technologies and Expression Analysis (LTEA) Assay for solute carrier (SLC22A1) using HepaRG (AID 2283524).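 For AC50: differentiated human HepaRG liver cells in serum-free induction medium.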 The conditions noted are these: mRNA level, 48 h; actives raise or lower the signal. In short, it runs like this:
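qRT-PCR readout (TaqMan, Fluidigm arrays) of SLC22A1 transcript, normalized to three housekeeping genes; bidirectional curve fit relative to 0.5% DMSO vehicle. Differentiated human HepaRG cells, 48 h chemical exposure, top concentration 100 uM, half-log steps, eight points.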

Read-out in test [4]: Pyruvate Dehydrogenase Kinase 4 (PDK4), PDK4 (gene 5166)
The test can be described thus: LTEA_HepaRG_PDK4: Life Technologies and Expression Analysis (LTEA) Assay for Pyruvate Dehydrogenase Kinase 4 (PDK4) using HepaRG (AID 2283525). The conditions noted are these: mRNA level, 48 h; actives raise or lower the signal. An outline of the steps: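 HepaRG (human liver line), 48 h chemical exposure, 8-pt half-log CRC top 100 uM, 0.5% DMSO vehicle, duplicates. Readout: TaqMan qRT-PCR of PDK4 mRNA, housekeeping-normalized; gain/loss fit relative to DMSO baseline.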

Read-out in test [5]: NAD(P)H dehydrogenase [quinone] 1 (NQO1), NQO1 (gene 1728)
Put plainly: LTEA_HepaRG_NQO1: Life Technologies and Expression Analysis (LTEA) Assay for NAD(P)H dehydrogenase [quinone] 1 (NQO1) using HepaRG (AID 2283526). The conditions noted are these: mRNA level, 48 h; actives raise or lower the signal. In short, it runs like this:
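NQO1 transcript induction or loss measured by TaqMan qRT-PCR, referenced to three housekeeping genes and fitted bidirectionally against 0.5% DMSO. HepaRG cultures exposed 48 h, duplicate, eight-point half-log series, top 100 uM.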

Read-out in test [6]: Nuclear factor erythroid 2-related factor 2 (Homo sapiens) (UniProt Q16236)
The test can be described thus: LTEA_HepaRG_NFE2L2: Life Technologies and Expression Analysis (LTEA) Assay for Nuclear factor erythroid 2-related factor 2 (NFE2L2) Transcription Factor using HepaRG (AID 2283527).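 For outcome: TaqMan qRT-PCR transcript level normalised to ACTB GAPDH and POLR2A housekeeping genes.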 Conditions: mRNA level, 48 h; actives raise or lower the signal. An outline of the steps: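 HepaRG, 48 h dosing, 8-pt half-log series from 100 uM in 0.5% DMSO, duplicates. Read-out: NFE2L2 mRNA by qRT-PCR (ACTB/GAPDH/POLR2A normalization). Bidirectional curve fit vs DMSO baseline.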

Read-out in test [7]: succinate dehydrogenase complex iron sulfur subunit B (SDHB), SDHB (gene 6390)
The test can be described thus: LTEA_HepaRG_SDHB: Life Technologies and Expression Analysis (LTEA) Assay for succinate dehydrogenase complex iron sulfur subunit B (SDHB) using HepaRG (AID 2283528). Conditions: mRNA level, 48 h; actives raise or lower the signal. An outline of the steps:
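HepaRG cells (~100,000/well, plated 48 h) exposed in duplicate for 48 h in serum-free induction medium to 8-point half-log series from 100 uM in 0.5% DMSO; mRNA by qRT-PCR normalised to ACTB, GAPDH, POLR2A; bidirectional fit versus DMSO.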

Read-out in test [8]: Signal transducer and activator of transcription 3 (Homo sapiens) (UniProt P40763)
Put plainly: LTEA_HepaRG_STAT3: Life Technologies and Expression Analysis (LTEA) Assay for Signal transducer and activator of transcription (STAT3) using HepaRG (AID 2283529). The conditions noted are these: mRNA level, 48 h; actives raise or lower the signal. In short, it runs like this: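 HepaRG, 48 h exposure, 8-pt half-log series (top 100 uM), 0.5% DMSO vehicle, duplicates. Readout: STAT3 transcript by Fluidigm qRT-PCR, housekeeping-normalized; bidirectional fit vs DMSO baseline.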

Read-out in test [9]: solute carrier (SLCO1B1), SLCO1B1 (gene 10599)
Put plainly: LTEA_HepaRG_SLCO1B1: Life Technologies and Expression Analysis (LTEA) Assay for solute carrier (SLCO1B1) using HepaRG (AID 2283530). The conditions noted are these: mRNA level, 48 h; actives raise or lower the signal. In short, it runs like this:
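HepaRG, serum-free induction medium, 48 h dosing, 8-pt half-log from 100 uM, 0.5% DMSO vehicle, duplicates. Readout: SLCO1B1 mRNA, qRT-PCR, ACTB/GAPDH/POLR2A normalization; up or down fit vs DMSO.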

Read-out in test [10]: Transforming Growth Factor (TGFA), TGFA (gene 7039)
The test can be described thus: LTEA_HepaRG_TGFA: Life Technologies and Expression Analysis (LTEA) Assay for Transforming Growth Factor (TGFA) using HepaRG (AID 2283532). Conditions: mRNA level, 48 h; actives raise or lower the signal. An outline of the steps: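 qRT-PCR read-out of TGFA transcript, normalized to three housekeeping genes, fitted bidirectionally against 0.5% DMSO baseline. Human HepaRG cultures received chemicals for 48 h at eight half-log concentrations, top 100 uM.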

Read-out in test [11]: Transforming Growth Factor (TGFB1), TGFB1 (gene 7040)
The test can be described thus: LTEA_HepaRG_TGFB1: Life Technologies and Expression Analysis (LTEA) Assay for Transforming Growth Factor (TGFB1) Transporter using HepaRG (AID 2283533). Conditions: mRNA level, 48 h; actives raise or lower the signal. An outline of the steps:
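HepaRG, 48 h post-plating, switched to serum-free induction medium; chemicals 100 uM top, half-log, 8 pts, 0.5% DMSO, dup; 48 h exposure; RNA → Fluidigm TaqMan qRT-PCR; norm ACTB/GAPDH/POLR2A; bidirectional fit vs DMSO.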

Read-out in another test: TIMP1, TIMP1 (gene 7076)
Put plainly: LTEA_HepaRG_TIMP1: Life Technologies and Expression Analysis (LTEA) Assay for TIMP1 using HepaRG (AID 2283534). The conditions noted are these: mRNA level, 48 h; actives raise or lower the signal. An outline of the steps:
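Readout is TIMP1 mRNA level measured by qRT-PCR and normalized to three housekeeping genes. Human HepaRG cells were treated for 48 h in duplicate at eight concentrations up to 100 uM (0.5% DMSO); gain or loss fitted against DMSO.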

Read-out in test [12]: Thyroid Hormone Responsive (THRSP), THRSP (gene 7069)
Put plainly: LTEA_HepaRG_THRSP: Life Technologies and Expression Analysis (LTEA) Assay for Thyroid Hormone Responsive (THRSP) using HepaRG (AID 2283536). Conditions: mRNA level, 48 h; actives raise or lower the signal. In short, it runs like this:
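qRT-PCR read-out (Fluidigm TaqMan), housekeeping-normalized (ACTB/GAPDH/POLR2A). HepaRG, 48 h chemical exposure, 8-pt half-log series from 100 uM in 0.5% DMSO, duplicates. Bidirectional curve fit vs 0.5% DMSO baseline.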

Read-out in test [13]: Cellular tumor antigen p53 (Homo sapiens) (UniProt P04637)
The test can be described thus: LTEA_HepaRG_TP53: Life Technologies and Expression Analysis (LTEA) Assay for Tumor Protein P53 (TP53) using HepaRG (AID 2283537). The conditions noted are these: mRNA level, 48 h; actives raise or lower the signal. An outline of the steps:
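Differentiated HepaRG cells in serum-free induction medium exposed 48 h in duplicate to 8 half-log concentrations, top 100 uM, 0.5% DMSO. TP53 mRNA by TaqMan qRT-PCR (Fluidigm), normalized to ACTB, GAPDH, POLR2A; fitted bidirectionally versus DMSO.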

Read-out in test [14]: UDP glucuronosyltransferase (UGT1A1), UGT1A1 (gene 54658)
Put plainly: LTEA_HepaRG_UGT1A1: Life Technologies and Expression Analysis (LTEA) Assay for UDP glucuronosyltransferase (UGT1A1) using HepaRG (AID 2283538). The conditions noted are these: mRNA level, 48 h; actives raise or lower the signal. An outline of the steps:
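UGT1A1 transcript level, measured by qRT-PCR with three housekeeping genes for normalization, after 48 h treatment of human HepaRG cells (0.5% DMSO, duplicates, up to 100 uM, half-log steps, 8 points). Curves fit both directions against DMSO baseline.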

A short description of test [15]: LTEA_HepaRG_LDH_cytotoxicity: Cytotoxicity Assessment in the Life Technologies and Expression Analysis (LTEA) Assay (AID 2283563; active = hit-call score of the fitted dose curve at least 0.9, where 1 is the maximum;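 for AC50: LDH activity released into spent culture medium as a marker of cell death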). An outline of the steps:
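Cells were thawed and plated for 48 h. Medium was then replaced with serum-free induction medium. Chemicals (8 half-log points, maximum 100 uM, 0.5% DMSO) were added in duplicate for 48 h, after which spent medium was assayed for LDH.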

“And” between values parts separate entries of the source, which are not always exact repeats. Equal entries are not always repeated. Some structures have more than one record in an assay (separate samples or runs), and their calls can disagree. The source made the active and inactive calls. Rule for the calls, unless noted: active = hit-call score of the fitted dose curve at least 0.9, where 1 is the maximum; inactive = score below 0.9.

Sequence of Cellular tumor antigen p53 (Homo sapiens) (P04637 whole entry, looked up): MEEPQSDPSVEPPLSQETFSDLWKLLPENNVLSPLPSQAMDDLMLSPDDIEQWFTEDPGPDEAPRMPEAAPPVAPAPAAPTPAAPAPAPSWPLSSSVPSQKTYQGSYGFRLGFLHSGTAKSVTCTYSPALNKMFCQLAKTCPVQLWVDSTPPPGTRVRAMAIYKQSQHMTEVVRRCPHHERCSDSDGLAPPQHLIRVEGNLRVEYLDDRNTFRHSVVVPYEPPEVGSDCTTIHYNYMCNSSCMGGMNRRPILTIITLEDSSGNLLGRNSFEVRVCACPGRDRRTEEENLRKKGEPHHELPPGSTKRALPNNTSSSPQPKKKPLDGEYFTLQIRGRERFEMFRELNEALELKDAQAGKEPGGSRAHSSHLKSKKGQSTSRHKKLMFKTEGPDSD
Sequence of Signal transducer and activator of transcription 3 (Homo sapiens) (P40763 whole entry, looked up): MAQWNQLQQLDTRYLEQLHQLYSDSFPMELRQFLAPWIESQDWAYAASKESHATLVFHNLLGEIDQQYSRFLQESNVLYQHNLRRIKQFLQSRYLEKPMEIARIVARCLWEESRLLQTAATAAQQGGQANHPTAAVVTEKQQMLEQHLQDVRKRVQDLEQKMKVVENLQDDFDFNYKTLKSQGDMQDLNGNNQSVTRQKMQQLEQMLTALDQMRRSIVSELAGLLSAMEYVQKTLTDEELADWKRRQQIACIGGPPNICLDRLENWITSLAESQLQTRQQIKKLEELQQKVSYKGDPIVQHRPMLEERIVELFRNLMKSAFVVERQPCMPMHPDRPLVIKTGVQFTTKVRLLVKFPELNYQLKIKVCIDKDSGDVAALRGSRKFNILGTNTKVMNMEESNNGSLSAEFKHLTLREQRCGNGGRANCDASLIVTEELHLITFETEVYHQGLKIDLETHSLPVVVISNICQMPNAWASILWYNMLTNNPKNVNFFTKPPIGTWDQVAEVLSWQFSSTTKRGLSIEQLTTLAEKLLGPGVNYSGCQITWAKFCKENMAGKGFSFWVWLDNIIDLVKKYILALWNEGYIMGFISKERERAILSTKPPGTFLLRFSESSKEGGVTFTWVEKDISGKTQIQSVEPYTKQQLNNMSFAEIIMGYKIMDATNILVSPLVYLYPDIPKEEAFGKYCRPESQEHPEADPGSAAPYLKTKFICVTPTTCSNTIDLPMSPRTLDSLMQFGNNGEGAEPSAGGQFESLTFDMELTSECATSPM
Sequence of Nuclear factor erythroid 2-related factor 2 (Homo sapiens) (Q16236 whole entry, looked up): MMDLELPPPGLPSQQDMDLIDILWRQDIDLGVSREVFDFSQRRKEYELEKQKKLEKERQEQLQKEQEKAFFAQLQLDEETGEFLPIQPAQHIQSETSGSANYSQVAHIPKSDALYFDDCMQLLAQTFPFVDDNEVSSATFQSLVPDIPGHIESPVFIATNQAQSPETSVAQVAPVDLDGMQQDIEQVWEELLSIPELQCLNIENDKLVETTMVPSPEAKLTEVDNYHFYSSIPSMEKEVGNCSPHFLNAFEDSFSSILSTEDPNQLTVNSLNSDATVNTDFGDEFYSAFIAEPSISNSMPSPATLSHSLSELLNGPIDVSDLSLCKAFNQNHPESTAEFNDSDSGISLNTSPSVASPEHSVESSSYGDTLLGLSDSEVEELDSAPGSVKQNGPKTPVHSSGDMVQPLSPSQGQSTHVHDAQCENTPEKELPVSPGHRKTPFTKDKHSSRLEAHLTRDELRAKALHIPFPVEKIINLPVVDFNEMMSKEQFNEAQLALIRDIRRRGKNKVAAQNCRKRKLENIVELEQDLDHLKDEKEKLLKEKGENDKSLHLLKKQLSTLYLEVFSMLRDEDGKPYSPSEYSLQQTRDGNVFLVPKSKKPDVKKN

On to `COP(=S)(OC)Oc1ccc(SC)c(C)c1`, for which the call in test [1], in [2], in [3], in [4], in test [5] and in test [6] was inactive. Further, the outcome in test [7] is “inactive”; in test [8], “inactive”; in [9], “inactive”; in test [10], “inactive”; in test [11], “inactive”; with TIMP1, TIMP1 (gene 7076), “inactive”. Besides, the molecule was classed as inactive in [12], in test [13] and in test [15]. The concentration at half-maximal activity (AC50) in [14] was 25.2 µM (active).
`O=S(=O)(O)C(F)(F)C(F)(F)C(F)(F)C(F)(F)C(F)(F)C(F)(F)C(F)(F)C(F)(F)F`: the AC50 in test [1] was 50 µM (active); in [3] it was 90.2 µM (active) and 89.8 µM (active) and 83.1 µM (active); in test [4], 27 µM (active) [middle of 4 runs]; in [6], 58 µM (active); in test [7] it was 9.92 µM (active); in [9] it was 93.1 µM (active) and 79 µM (active) and 77.6 µM (active). The half-maximal activity concentration (AC50) was 50 µM (active) and 16.7 µM (active) and 48 µM (active) in [10]; 48 µM (active) in [11]; 34.2 µM (active) and 45.8 µM (active) and 60 µM (active) in test [12]; 50 µM (active) and 48 µM (active) in test [13]; 12.9 µM (active) and 11.5 µM (active) and 11.9 µM (active) in [14]; 75.8 µM (active) and 79.2 µM (active) and 75.4 µM (active) in test [15]. Also, the outcome in test [1], in test [3], in [5], in test [6], in test [7] and in test [8] was inactive. The outcome in test [9] is “inactive”; in test [11] it was “inactive”; in the test with TIMP1, TIMP1 (gene 7076), “inactive”; in [12] it was “inactive”; in test [15], “inactive”.

Source of the values: PubChem BioAssay (EPA / NIEHS).
